In the supplement of paper PMC6555819:

What follows are sequences tested on RARg homodimer (NR concentration 270 nM) (assay: PBM binding z-score (relative to random genomic background probes); higher = stronger binding; sequences stand for … in GC…GCGATTGACAGCGTAGAATGAAGG).
Outline: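 Antibodies against each partner of ligand-free nuclear receptor dimers (one per run) detected binding on custom Agilent 4×180K protein-binding microarrays after 1 h incubation. The double-stranded probes had 34-nt variable regions carrying direct-repeat seeds, single-nucleotide variants, half-site ablations and random human genomic background sequences. Binding z-scores, from regression-normalized fluorescence, use the random background probes as reference.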

Row | Sequence | PBM binding z-score
1 | TATACAGGGTCAAAGGCCAGGGTACGAATGTCGA | 5.14
2 | TCTAGGAGGCCAGAGGGTCACTCAAGAGGTACGG | 2.32
3 | TCATATAGGTATACAGGTGAAAGTCCGTAAGTTA | 0.35
4 | TTACCTAGGTGAGCTGAGGTCGTTGATCCAACTC | 0.325
5 | CGTCCAAGGTCAGCAGGGCAGTGAAAGCGACGTG | 5.9
6 | ACTATTAGTTGAGACGAGGGGAACCGATAGGTTG | 0.42
7 | ATCTCTTGGTAAAGTTCAGTGAAAGATCGATAGA | 2.53
8 | CCTAGCAGGCCAGGGTCACTCATGCATTTCGCTT | 1.97
9 | ATCGAAAGGCCGAGGTGAGTATAGAGAAAGGGAA | 1.25
10 | TCATATAGGAAAACAGGTGAAAGTCCGTAAGTTA | 0.0668
11 | TAATATAGGTAAAGGTGAAAGTCGAACGATATGA | 1.66
12 | CCTATTAGTTGACCATAAGGGCAACCGAAGCTCG | 0.855
13 | CGTACTAGGTCAAGGACAGTGAATCTCCGCACGC | 4.64
14 | GCTATTAGTTGAAAGGGCAGCCGAATGATTCTCG | 0.863
15 | GCTAGCAGGCCAATTGGGTCACTCAATGACGGGC | 1.15
16 | CAGCCTATGTCAGGGCCAGTATAGGAGGAACGTT | 0.219
17 | TGAATGAGGATATAAGATCAGGGAACGTTGCAAA | 0.402
18 | ACTAGCTGGCCAAGTTTGGGTCACTCAAACAAAG | 0.564
19 | TCATATAGGTAAACAGGTGAAAGACCGTAAGTTA | 0.452
20 | CGAACGAGGGCATGAATTGATAGCAAATGCCGAT | 1.3

Row | Sequence | PBM binding z-score
21 | AGAACGAGGGCAATGAGTTGATAGAACGGGTGGC | 1.61
22 | AGTCAAAGTTCATCTAGGTAACGTAAGATATGCT | 6.2
23 | TCAGACAGGTGAAGGTAACTCAAGTACGCAGTCG | 0.747
24 | TCGAGTAGGTTAGTCGGGGCAGTCAGCCAACATA | 0.0307
25 | ACTCGGAGGACAAAGGCCAGAGCTACGCCAGTGA | 1.26
26 | CCTGCTAGGTCAATGGGCAGCTAAAGCAGCTCGC | 4.03
27 | TGAACGAGGTTATAAGATCAGGGAACGTTGCAAA | 1.1
28 | ACTAGCAGGCCAAGTTTGAGTCACTCAAACAAAG | 0.196
29 | ATCTCTAGGTAACCAGGTTCAGTGAATGCCGAAC | 0.267
30 | AGAGTGAGGTTATTAAGATCAGGGAATTGCGGTC | 0.991
31 | CCTAGCAGGGCAGGGTCACTCAAGCATTTCGCTT | 3.01
32 | TTACCAAGGTGAAAGGTAGTTGATGCACGCCTTG | 0.73
33 | CCTGCTAGGTTATGGTCAGCTAATCTACAGTATG | 0.636
34 | ACCGAAAGGTCGTGAGGTGAGTATACAGAAAGGC | 4.01
35 | ACAGACAGGTGGTGAAGGTAACTCAGGCTATCAT | -0.0161
36 | ACTAGTTGGTCAGCTGAGGTCACCCACAATTCGG | 4.02
37 | GGTTGTAGATCAAGGTTAAGAAAGACTAAGCTAA | 0.809
38 | GTACCAAGGGGAATAGGTCGTTGATGAGTAGGCG | 0.371
39 | CCTTACGGGTCACTCCAGCTTATAGCATCGGAGT | 4.22
